Assay outcomes from PubChem.
DRD3 antagonist – blocks the human D3 dopamine receptor; D3R cells, DiscoveRx beta-arrestin luminescence, antagonist mode; hits give low values; max response, negative = inhibition, %; actives 2.5% (n = 360,000); in the data active means max response below about -50%; inconclusive means no clear call, values can overlap the other calls; further: on the % scale 0 is the no-effect control and ±100 the full control effect
Target sequence (P35462 whole entry, looked up): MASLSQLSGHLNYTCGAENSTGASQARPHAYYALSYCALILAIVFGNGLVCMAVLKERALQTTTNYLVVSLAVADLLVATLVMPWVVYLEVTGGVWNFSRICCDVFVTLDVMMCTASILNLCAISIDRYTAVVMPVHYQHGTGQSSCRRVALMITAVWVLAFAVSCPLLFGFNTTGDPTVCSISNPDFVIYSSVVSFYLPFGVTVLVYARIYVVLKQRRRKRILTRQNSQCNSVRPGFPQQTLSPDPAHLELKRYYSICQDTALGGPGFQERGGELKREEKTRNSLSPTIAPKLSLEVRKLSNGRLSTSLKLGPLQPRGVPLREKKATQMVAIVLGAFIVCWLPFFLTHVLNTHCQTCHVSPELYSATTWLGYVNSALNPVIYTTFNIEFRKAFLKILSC
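Cells plated overnight at 1500 cells/well, then exposed to library compounds with dopamine controls for 90 minutes at 37 degrees C. DiscoveRx reagent added for 30–60 minutes at room temperature; luminescence read, quantitative HTS format.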
KB-V1 MDR tox – kills drug-selected multidrug resistant KB-V1 cells. actives 3.4% (n = 400,000). Potency, µM (titrated, usually from 46.1 µM), most hits filed as cytotoxic. KB-V1 MDR cells viability, CellTiter-Glo, 72 h; further: potency means the concentration at half of the fitted maximal effect; on the % scale 0 is the no-effect control and ±100 the full control effect; nearly all actives have a fitted effect of over 60% in size
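Readout: CellTiter-Glo luminescence, 10 min after addition. Cells: KB-V1 MDR subline, 72 h at 37 degrees C with compound. Analysis: corrected, normalized data fitted to concentration-effect curves.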
D3 ag – agonists of human D3 dopamine receptor; AID 652048; D3R DiscoveRx beta-arrestin cells, luminescence, 90 min; max activation, %; actives 0.58% (n = 410,000); in the data active means max activation above about 30%; further: 0% is about no effect
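Agonist-mode cell screen: cells plated at 1500/well and incubated overnight at 37 °C, then exposed to library compounds for 90 min at 37 °C. Detection reagent was added for 30–60 min at room temperature, and luminescence was read.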
SW480 rereplic – induces DNA re-replication in SW480 colon adenocarcinoma cells; SW480 DNA re-replication, Hoechst DNA content imaging, 48 h; Potency, µM (doses to about 46.1 µM), inactives show at the top dose re-replication activation, hits mostly activators; actives 1.8% (n = 340,000); AID 624297; further: potency means the concentration at half of the fitted maximal effect; % of control where 0% means no effect; nearly all actives have a fitted effect of over 55% in size
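First, 250 cells per well were seeded. Next, compound or vehicle (23 nL) was pinned in, plates sat 48 hr at 37 C. Finally Hoechst was added for 40 min before fluorescence scanning.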
MCF10A rereplic – inducers of DNA re-replication in MCF 10A breast cells. AID 624296. MCF 10A DNA re-replication, Hoechst nuclear intensity, 48 h. Potency, µM (series often up to 46.1 µM), for inactives: top-dose activity, positive = re-replication, actives largely listed as activators. actives 2.9% (n = 350,000); further: potency means the concentration at half of the fitted maximal effect; % of control where 0% means no effect; nearly all actives have a fitted effect of over 50% in size
KB-3-1 cytotox – KB-3-1 parental cell cytotoxicity | actives 1.4% (n = 400,000) | Potency, µM (series often up to 46.1 µM), hits mostly cytotoxic | AID 1347075 | KB-3-1 viability, CellTiter-Glo ATP luminescence, 72 h; further: potency means the concentration at half of the fitted maximal effect; on the % scale 0 is the no-effect control and ±100 the full control effect; nearly all actives have a fitted effect of over 60% in size
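Screening of KB-3-1 cells (DMEM, 10% FBS, phenol-red free) ran from lowest to highest compound concentration; after 72 h at 37 °C viability was read luminescently and curves fitted.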
Numbers without * were called inactive; [ ] = another dose, or the depositor's remark. An excerpt weighted towards active compounds, which were near 8.9% of everything screened. Unless noted, the call rests on the fitted dose curve; in most records, active means well fitted curve in the direction sought with a large enough effect; inconclusive means small, poorly fitted or top-dose-only effect, or another doubt; inactive means no such curve, though single readings can be large; an effect the other way counts as inactive or inconclusive.

`Cc1ccc(N2C(=O)CSC23C(=O)N(CC(=O)NCc2ccccc2)c2ccccc23)cc1C` (configuration not stated) gave KB-V1 MDR tox inconclusive, D3 ag -6 and KB-3-1 cytotox inactive.
Cc1nc2scc(-c3ccc(C(C)(C)C)cc3)c2c(=O)n1N was read as DRD3 antagonist 55, KB-V1 MDR tox inactive, D3 ag 31*, SW480 rereplic inconclusive, MCF10A rereplic inconclusive and KB-3-1 cytotox inconclusive.
For O=C(N/N=C\c1cccc(Cl)c1)c1ccc(Cn2cc(Br)c([N+](=O)[O-])n2)o1 the results were DRD3 antagonist 41, KB-V1 MDR tox 21µM*, D3 ag 2, SW480 rereplic inconclusive, MCF10A rereplic inconclusive and KB-3-1 cytotox inconclusive.
Screening O=C(Cn1cc(S(=O)(=O)N2CCN(c3ccccc3F)CC2)c2ccccc2c1=O)NCCCN1CCCCCC1 returned DRD3 antagonist inconclusive, KB-V1 MDR tox inactive, D3 ag -16, SW480 rereplic 21µM*, MCF10A rereplic inconclusive and KB-3-1 cytotox inactive.
Screening CCCOc1ccc(-c2nc(C#N)c(N3CCc4ccccc4C3)o2)cc1 returned DRD3 antagonist -5, KB-V1 MDR tox 16µM*, D3 ag -1, SW480 rereplic -1%, MCF10A rereplic 17% and KB-3-1 cytotox inactive.
For O=c1c2sc3ccccc3c2n(Cc2cccc(Cl)c2)c(=O)n1Cc1ccc(F)cc1 the results were D3 ag 15.
For Oc1ccc(N=Nc2ccccc2)cc1 the results were DRD3 antagonist -4, KB-V1 MDR tox inactive, D3 ag -2, SW480 rereplic -5%, MCF10A rereplic -5% and KB-3-1 cytotox inactive.
`O=C(NN=Cc1ccccc1O)c1cccc([N+](=O)[O-])c1` gave DRD3 antagonist -15, KB-V1 MDR tox inconclusive, D3 ag 12, SW480 rereplic 0.58µM*, MCF10A rereplic 1% and KB-3-1 cytotox inconclusive.
Cc1nn(C)c2c1c(C(F)(F)F)cc(=O)n2Cc1cccc(Br)c1 was read as KB-V1 MDR tox inactive, D3 ag 0 and KB-3-1 cytotox inactive.
`Cc1ccc(S(=O)(=O)Oc2ccc(C3C4=C(CCCC4=O)OC4=C3C(=O)CCC4)cc2)cc1` gave DRD3 antagonist 19, KB-V1 MDR tox inconclusive, D3 ag -5, SW480 rereplic -5%, MCF10A rereplic -1% and KB-3-1 cytotox inactive.
`Cc1ccc(C(=O)Nc2cccc(C(=O)NCc3ccco3)c2)cc1` gave DRD3 antagonist -23, KB-V1 MDR tox inactive, D3 ag -10, SW480 rereplic 2%, MCF10A rereplic 11% and KB-3-1 cytotox 3.3µM*.
Screening Cc1ccc(OCCn2c(-c3ccc(Cl)cc3)nc3ccccc3c2=O)c(C)c1 returned KB-V1 MDR tox inconclusive, D3 ag -3 and KB-3-1 cytotox inactive.
`O=C1C=C(Nc2cccnc2)c2ccccc2C1=O` gave DRD3 antagonist -22, KB-V1 MDR tox inconclusive, D3 ag -5, SW480 rereplic 6.5µM*, MCF10A rereplic 9.2µM* and KB-3-1 cytotox 8.2µM*.
For C[C@@H](NC(=O)c1[nH]cnc1C(=O)Nc1cccc(Cl)c1)c1ccccc1 the results were DRD3 antagonist 33, KB-V1 MDR tox inactive, D3 ag -1, SW480 rereplic -7%[9.22 µM], MCF10A rereplic 12µM* and KB-3-1 cytotox inactive.
CCC(C)NCCCOc1ccc(C)cc1OC (configuration not stated) was read as DRD3 antagonist inconclusive, KB-V1 MDR tox inactive, D3 ag -8, SW480 rereplic -3%, MCF10A rereplic inconclusive and KB-3-1 cytotox inactive.
Screening O=C(Nc1ccc(Cl)cc1)c1cc2c(-c3ccccc3)nn(-c3ccccc3)c2s1 returned KB-V1 MDR tox inactive, D3 ag -2 and KB-3-1 cytotox inactive.
Oc1ccc(Cl)cc1N=Nc1ccccc1 was read as DRD3 antagonist 12, KB-V1 MDR tox inactive, D3 ag 6, SW480 rereplic 3%, MCF10A rereplic 4% and KB-3-1 cytotox inactive.
`C(=Nc1ccc(/C=C/c2ccnc3ccccc23)cc1)c1ccco1` gave KB-V1 MDR tox inactive and KB-3-1 cytotox inactive.
For CCc1ccc(CNC(=O)Cc2ccc(NC(=O)N3CCSc4ncccc43)cc2)cc1 the results were KB-V1 MDR tox inactive, D3 ag -13 and KB-3-1 cytotox inactive.
Cc1cc2nc(/C(C#N)=C/c3ccncc3)[nH]c2cc1C was read as DRD3 antagonist -5, KB-V1 MDR tox inactive, D3 ag 2, SW480 rereplic 13µM*, MCF10A rereplic 23µM* and KB-3-1 cytotox inactive.
Screening CCOc1ccc(NC(=O)CN2CCN(CC(=O)Nc3ccccc3OC)CC2)cc1 returned DRD3 antagonist 16, KB-V1 MDR tox inactive, D3 ag 0, SW480 rereplic -3%, MCF10A rereplic -10% and KB-3-1 cytotox inactive.
For Fc1cccc(Nc2ncnc3[nH]ncc23)c1 the results were DRD3 antagonist -3, KB-V1 MDR tox inactive, D3 ag -2, SW480 rereplic -25%, MCF10A rereplic 4.1µM* and KB-3-1 cytotox inactive.
Screening O=C(N/N=C/c1sc(=O)n(Cc2ccc(Br)cc2)c1Cl)c1ccco1 returned DRD3 antagonist -25, KB-V1 MDR tox inactive, D3 ag -2, SW480 rereplic -30%, MCF10A rereplic 18µM* and KB-3-1 cytotox inconclusive.
For Cc1ccccc1C(=O)Nc1ccc(OCc2cc(=O)n3cccc(C)c3n2)cc1 the results were KB-V1 MDR tox inactive, D3 ag 1 and KB-3-1 cytotox inactive.
`CN1CC=C2C(C#N)=C(N)C(C#N)(C#N)[C@H](c3cccs3)[C@H]2C1` gave DRD3 antagonist -13, KB-V1 MDR tox inactive, D3 ag -7, SW480 rereplic -4%, MCF10A rereplic -2% and KB-3-1 cytotox inactive.
For Cc1cccc(-c2nnc(-c3cccc(NC(=O)Cc4cccs4)c3)o2)c1 the results were DRD3 antagonist 34, KB-V1 MDR tox 21µM*, D3 ag 31*, SW480 rereplic inconclusive, MCF10A rereplic inconclusive and KB-3-1 cytotox inactive.
O=C1OCCN1C(=O)[C@H]1[C@H](c2ccc([N+](=O)[O-])cc2)C(c2ccc(F)cc2)=NN1c1ccccc1 was read as DRD3 antagonist -9, KB-V1 MDR tox inactive, D3 ag -1, SW480 rereplic 8%, MCF10A rereplic -10% and KB-3-1 cytotox inactive.
For O=C(/C=C/c1ccco1)Nc1ccc(Oc2ccc(Cl)cc2)cc1 the results were DRD3 antagonist -4, KB-V1 MDR tox inconclusive, D3 ag 7, SW480 rereplic inconclusive, MCF10A rereplic 4.6µM* and KB-3-1 cytotox 5.8µM*.
